Compounds without any hit were thinned out: in the full panel of roughly 83,000, 20% have a hit.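 Cells were grown in 96-well plates and exposed to the test compound at a single concentration for 48 hours; results are reported as percent growth, with values below 10 considered active.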 Unmarked numbers belong to inactive results. Calls of active or inactive are those of the source.

For this experiment, the system named is SK-OV-3 ovarian. Briefly: NCI-60 one-dose screen, 48 h (100 = growth as untreated, 0 = no growth, -100 = all killed). The note with it: 10 µM.
Regarding `C#CCNC(=O)CCC(=O)OC[C@]12CC[C@@H](C(=C)C)[C@@H]1C1CC[C@@H]3[C@@]4(C)CCCNC(C)(C)[C@@H]4CC[C@@]3(C)[C@]1(C)CC2` (some centres undefined), the growth is 26.9%.
Then `Cc1ccc(-c2nc(Nc3ccc(S(N)(=O)=O)cc3)c3ccccc3n2)cc1`, with 114%; and `N#Cc1ccc(-c2nn(-c3ccc(C(=O)O)cc3)cc2CNc2cccc(Br)c2)cc1`, with 112%; and `Cc1noc2c(Cc3ccc([N+](=O)[O-])cc3)nn(CC(=O)N/N=C/c3ccc(Br)cc3)c(=O)c12`, with 86.2%.
Then `Cc1ccc(/C=C/C(=O)c2ccc(NC(=O)CSc3nnc(-c4c[nH]c5ccccc45)n3-c3ccccc3)cc2)c(C)c1`, with 106%; and `O=C1c2ccccc2C(=O)c2c1c(C(=O)c1ccc(Cl)cc1)n1c2ccc2c3ccccc3ccc21`, with 95%; and `COc1ccc(C(=O)Nc2sc3c(c2C#N)CCC(=O)C3)cc1C(F)(F)F`, with -3.75% (active).
The same measure for `COc1ccc(C2NC(=S)NC(C)=C2C(=O)OC(C)C)cc1OC` (centres undefined): 135%; for `COc1ccc(OC)c(/C=N/NC(=O)c2ccc3nc(-c4ccc(Cl)cc4)[nH]c3c2)c1`: 84.9%; for `Nc1nc(Nc2ccc(Cl)cc2)n(Cc2cccc(Br)c2)n1`: -2.59% (active).
On to `O=C(CSc1nnc(-c2ccc3nc(-c4ccc(Cl)cc4)[nH]c3c2)o1)Nc1ccc(Br)cc1`, for which the growth was 60.2%.
Then `COc1cc2c(cc1OC)CN(CCCCOc1cc(O)c3c(=O)cc(-c4ccccc4)oc3c1)CC2`, with 74.5%.
For `O=C(CSc1nnc(-c2c[nH]c3ccccc23)n1-c1ccccc1)c1ccc(Br)cc1`, the growth is 48.6%.
As to `Cc1ccc(/C=C/C(=O)c2ccc(NC(=O)CSc3nnc(-c4c[nH]c5ccccc45)n3-c3ccccc3)cc2)cc1`, the growth was 106%.
Then `CC1=C(c2cc(-c3ccc(Cl)cc3)c(C#N)c(N)n2)C(c2ccccc2)NC(=S)N1` (centres undefined), with 126%.
Then `COc1ccc(-c2cc(-c3cc(C(=O)c4ccccc4)n4ccc(C)cc34)nc(N)c2C#N)cc1`, with 94.4%.
For the compound `COc1cc2c3c(n(CCCNCCO)c(=O)c2cc1OC)-c1nc2c(cc1C3=O)OCO2`, the growth was -14.2% (active).
For `COc1ccc(/C=C/C(=O)c2ccc(N3CCN(C)CC3)cc2)c(C(F)(F)F)c1`, the growth was 63.7%.
Then `Cn1cc(/C=N/Nc2cccc(Cl)n2)c2ccccc21`, with 92.6%.
With `COc1ccc(C(=O)CSc2nnc(-c3c[nH]c4ccccc34)n2-c2ccccc2)cc1`, the growth is 66.3%.
On to `N#Cc1c(NC(=O)c2ccc(C(F)(F)F)c(Cl)c2)sc2c1CCC(=O)C2`, for which the growth was -30.1% (active).
As to `COc1cc(/C=C/C(=O)c2ccc(NC(=O)CSc3nnc(-c4c[nH]c5ccccc45)n3-c3ccccc3)cc2)cc(OC)c1OC`, the growth was 121%.
As for `O=C(Nc1cccc([N+](=O)[O-])c1)Nc1cccc([N+](=O)[O-])c1`, the growth is 129%.
`COc1cc(NC(=O)CSc2nnc(-c3ccc4nc(-c5ccc(Cl)cc5)[nH]c4c3)o2)cc(OC)c1OC`: the growth was 101%.
The same measure for `O=S(=O)(Nc1ncccn1)c1ccc(-n2c(-c3ccc(Br)cc3)nc(-c3ccccc3)c2-c2ccccc2)cc1`: 76.4%.
Then `CCN1CCN(Cc2ccc(C(=O)Nc3cccc(-c4cn(-c5ccc6oc(=O)ccc6c5)nn4)c3)cc2C(F)(F)F)CC1`, with 25.4%; and `Cc1cc(=O)oc2cc(OCCCCOc3ccc(/C=C/C(=O)Nc4ccc(F)c(Cl)c4)cc3)ccc12`, with 122%; and `Cc1cc(C)nc(/N=C(\N)Nc2ccc(S(=O)(=O)Nc3nc(C)cc(C)n3)cc2)n1`, with 106%.
In the case of `Cc1cccc(-c2nc(Nc3ccccc3C(=O)O)c3ccccc3n2)c1`, the growth is 76.7%.
The same measure for `C=C1CCC2C3(C)COC(c4cccc(F)c4)OC3CCC2(C)C1CC(O)C1=CCOC1=O` (centres undefined): 108%; for `CC1CC(c2ccc(N(C)C)cc2)=NN1c1nc(O)c(C2=c3cc(Br)ccc3=NC2=O)s1` (centres undefined): 91.3%; for `C/C(=N\NC(N)=S)c1ccc(Nc2nc(SC(C)C)nc(-c3ccccc3)c2C#N)cc1`: 90%.
The same measure for `O=c1c2ccccc2nc(COc2ccccc2)n1/N=C/c1ccc(N2CCCC2)cc1`: 113%; for `CN1CCN(Cc2ccc(NC(=O)c3cncc(C#Cc4cnc5ccc(N[C@H]6CCOC6)nn45)c3)cc2C(F)(F)F)CC1`: -63.8% (active).

Source of the values: PubChem BioAssay (NCI).
